Drawing on PubChem BioAssay (Tox21), this text covers Potency for 40 compounds.

Each structure is given as a SMILES string. Several values for one entry are separate records, joined by “and”; a condition that tells them apart may be missing. Identical values can stand only once. Records with an inconclusive call do not appear. A call without a number means that no potency is given here. Where a structure was tested more than once in an assay, its records may differ in their call. Activity calls are given as the source filed them. The call rests on the fitted dose curve; in most records, active means well fitted activation curve with a large enough effect in the repeat runs; inconclusive means weak or mixed curves; inactive means flat fitted curve, though single readings scatter.
Potency means the concentration at half of the fitted maximal effect.

The assay can be described thus: A CellTox Green Cytotoxicity Assay to monitor cytotoxicity in HEK293 cells - 32 hour (AID 1224881). Further: nearly all actives have a fitted effect of over 40% in size. As to conditions: CellTox Green fluorescence; series mostly up to 76.8 µM. The source says: National Center for Advancing Translational Sciences [NCATS]
NIH Chemical Genomics Center [NCGC]
U.S. Environmental Protection Agency [EPA]
National Institutes of Environmental Health Sciences [NIEHS]
National Toxicology Program [NTP]
Cell-based models are critical for drug discovery. Determining the natural cytotoxic effects resulting from test compounds is an essential research activity. A CellTox Green Cytotoxicity Assay to monitor cytotoxicity in real time of continues cell culture during 40 hours of the compound treatment was used to screen Tox21 10K library compounds in Hek293 cells. CellTox Green Cytotoxicity Assay is a nonlytic, homogeneous, biofluorescent method to measure cytotoxicity in cell culture after experimental manipulation. The assay system uses a proprietary asymmetric cyanine dye that is excluded from viable cells but preferentially stains the dead cell's DNA. […] Viable cells produce no appreciable increases in fluorescence. Therefore, the fluorescence signal produced by the binding interaction with dead cell DNA is proportional to cytotoxicity.
The mixture of Hek293 cell suspension and reagents were dispensed at 600cells/6 ul/well in 1536-well tissue culture treated black solid bottom plates using a Multidrop dispenser. After the assay plates were incubated at a 37 C/5% CO2 incubator for 5 hours, 23 nL of compounds dissolved in DMSO, positive and negative controls was transferred to the assay plate by a pintool work station. The plates were incubated at 37 C for 40 hours. The fluorescence intensity were measured at 0h, 8h, 16h, 24h, 32h and 40h time points using ViewLux plate reader during compound treatment.
Take `CC(O)CN(CC(C)O)CC(C)O` (stereo not given): the Potency entry is “inactive”.

Regarding `CC(C)(O)C(=O)Nc1ccc([N+](=O)[O-])c(C(F)(F)F)c1`, the Potency result was “inactive”.

Turning to `CCOP(=O)(OCC)OCC`, the Potency entry was “inactive”.

Consider `O=[N+]([O-])/N=C1\NCCN1Cc1ccc(Cl)nc1`, for which the Potency entry is “inactive”.

As to `CCC/C=N/O`, the Potency result was “inactive”.

For `ClC(Cl)=C(Cl)C(Cl)=C(Cl)Cl`, the Potency result was “inactive”.

Regarding `CCCCCCCCCCCCCl`, the Potency entry was “inactive and 19.5 µM (active)”.

With `C=C(C)C#N`, the Potency entry was “inactive”.

On to `Oc1ccc(Cl)cc1Cl`, for which the Potency result was “inactive”.

As for `O=S(=O)(O)C(F)(F)C(F)(F)C(F)(F)C(F)(F)C(F)(F)C(F)(F)C(F)(F)C(F)(F)F`, the Potency is 33 µM (active) and inactive and 21.9 µM (active).

As for `CC1(C)Cc2cccc(O)c2O1`, the Potency entry was “inactive”.

On to `C[N+](C)(C)CC(=O)O`, for which the Potency entry was “inactive”.

`CCC[CH2][Sn]([Cl])([CH2]CCC)[CH2]CCC`: the Potency was 618 nM (active) and 776 nM (active).

Turning to `NC(=O)CN1CCCC1=O`, the Potency entry is “inactive”.

Regarding `CC(C)(C#N)N=NC(C)(C)C#N`, the Potency result is “inactive”.

Turning to `Nc1ccc([N+](=O)[O-])cc1N`, the Potency entry was “inactive”.

On to `Cn1c(-c2ccccc2)cc(-c2ccccc2)[n+]1C`, for which the Potency entry is “inactive”.

For `CCOC(=O)c1ccccc1N`, the Potency result is “inactive”.

On to `CNC(=S)S`, for which the Potency result is “inactive”.

For `COP(=S)(OC)Oc1ccc(S(=O)(=O)N(C)C)cc1`, the Potency entry was “inactive”.

For `CCC(=O)Nc1ccc(Cl)c(Cl)c1`, the Potency entry is “inactive”.

Take `C[N+](C)(C)CC(=O)[O-]`: the Potency entry was “inactive”.

For `CC(C)Nc1ccc(Nc2ccccc2)cc1`, the Potency was 48.8 µM (active) and 49 µM (active).

Turning to `N#Cc1c(Cl)c(Cl)c(Cl)c(C#N)c1Cl`, the Potency was 7.61 µM (active) and 6.16 µM (active).

Regarding `Oc1ccc(Cl)cc1Cc1ccccc1`, the Potency was 12.3 µM (active) and 22.1 µM (active) and 21.3 µM (active).

With `CC(C)Nc1nc(Cl)nc(NC(C)C)n1`, the Potency entry is “inactive”.

Regarding `CCOP(=S)(OCC)SCn1c(=O)oc2cc(Cl)ccc21`, the Potency entry is “inactive”.

On to `OCCOCCO`, for which the Potency result was “inactive”.

For the compound `CCC1(c2ccc(N)cc2)CCC(=O)NC1=O` (stereo not given), the Potency result is “inactive”.

`Clc1ccccc1-c1nnc(-c2ccccc2Cl)nn1`: the Potency result was “inactive”.

For `O=NN(c1ccccc1)c1ccccc1`, the Potency result was “inactive”.

On to `N#Cc1cccnc1`, for which the Potency result is “inactive”.

With `CCOP(=O)(O)OCC` (tested in a mixture with another compound), the Potency entry was “inactive and 24.3 µM (active)”.

Regarding `CC(C)(c1ccccc1)c1ccc(O)c(C(C)(C)c2ccccc2)c1`, the Potency is 38.5 µM (active) and 43.6 µM (active).

With `CCCCC(C#N)(Cn1cncn1)c1ccc(Cl)cc1` (stereo not given), the Potency entry was “inactive”.

On to `CC1=C(C(=O)Nc2ccccc2)SCCO1`, for which the Potency result was “inactive”.

For the compound `Nc1ccc2ccccc2c1`, the Potency entry is “inactive”.

With `CC(C)=CC1C(C(=O)OCc2cccc(Oc3ccccc3)c2)C1(C)C` (stereo not given), the Potency result is “inactive”.

In the case of `ClC(Cl)(Cl)c1ccccc1`, the Potency entry was “inactive”.

As for `C=CC(=O)OCC(CC)(COC(=O)C=C)COC(=O)C=C`, the Potency was 5.64 µM (active) and 11 µM (active).
